PubChem BioAssay (NCI)
Several values for one entry are separate records, joined by “and”; a condition that tells them apart may be missing. Equal entries are not always repeated. About 83,000 compounds went through this panel and 20% of them were active in at least one assay; those are over-represented in the sample as a whole.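 Growth was measured after 48 h exposure to one concentration of compound in 96-well plates. Values under 10 count as active.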 Unmarked numbers belong to inactive results. Activity calls are given as the source filed them.

What follows are compounds tested on MDA-MB-468 breast (assay: NCI-60 one-dose screen, 48 h (100 = growth as untreated, 0 = no growth, -100 = all killed)). Settings: 10 µM unless noted.

Compound | growth
CCO/C=C1\SC(=S)N(c2cccc(O)c2)C1=O | 87.6%
c1ccc(Cn2cnc3ccc(-c4nc(-c5ccc6c(c5)ncn6C5CCCCC5)cn5ccnc45)cc32)cc1 | -35.7% (active)
CCCNC(=O)Oc1ccc(/C(=C(\C)c2ccccc2)c2ccc(OCCN3CCCCC3)cc2)cc1 | 73.6%
COc1ccc(-c2nnc(N3CCN(C(=O)CN4CCN(c5ccc(OC)cc5)CC4)CC3)nc2-c2ccc(OC)cc2)cc1 | -54.8% (active)
Cc1ccc(-c2cc(-c3ccc(Cl)cc3)nc(NC(=O)c3cccnc3)n2)cc1 | 106%
O=C(CCc1nnc2sc(OCc3ccccc3)nn12)c1nc2ccc([N+](=O)[O-])cc2[nH]1 | 109%
Cn1cc(-c2csc(-c3cn(CCO)c4ccc(F)cc34)n2)c2cccnc21 | -16.5% (active)
Cc1nc2sccn2c1-c1csc(Nc2ccccc2Cl)n1 | 19%
CCN1/C(=C/C(C)=C/c2sc3ccc4ccccc4c3[n+]2CC)Sc2ccc3ccccc3c21 | -87.4% (active)
CC(=O)OCC(=O)[C@@]1(O)CC[C@H]2[C@@H]3CC(=C(Br)Br)C4=CC(=O)CC[C@]4(C)[C@H]3C(=O)C[C@@]21C | 79.1%
OC(CSc1ccccc1)CN1CCN(c2cccc(Cl)c2)CC1 (stereo unspecified) | 96.8%
C/C(=N\NC(=S)N1CCCC1)c1ccccn1 | -31.9% (active)
O=C1Nc2ccccc2C12Nc1cc(Cl)ccc1S2 (stereo unspecified) | 105%
CN(Cc1ccccc1)c1nc(Cl)c(C2CC(c3ccc4c(c3)OCO4)=NN2c2cc(Cl)cc(Cl)c2)s1 (stereo unspecified) | 103%
Cc1ccc(C(C)C)c(O)c1NC(=O)OC(C)C | 97.5%
COc1ccc([C@@H]2[C@@H](O)C(=O)N2c2cc(OC)c(OC)c(OC)c2)cc1 | 2.98% (active)
CC(CN(C)C)Oc1ccccc1NC1=C(Cl)C(=O)C(Nc2ccccc2OC(C)CN(C)C)=C(Cl)C1=O (stereo unspecified) | -64.2% (active)
CCOc1nc(-c2ccccc2)cc2c(O)c(C(=O)NC(C)C)[nH]c(=O)c12 | 101%

Compound | growth
N#CCNC(=O)c1ccc(-c2ccnc(Nc3ccc(N4CCOCC4)cc3)n2)cc1 | 9.99% (active)
CC(=O)OC[C@]12CC[C@@H](C(=O)/C=C/c3cccnc3)[C@@H]1[C@H]1CC[C@@H]3[C@@]4(C)CC[C@H](OC(C)=O)C(C)(C)[C@@H]4CC[C@@]3(C)[C@]1(C)CC2 | -44% (active)
CCC[C@H](N[C@@H](C)C(=O)N1[C@H](C(=O)O)C[C@@H]2CCCC[C@@H]21)C(=O)OCC | 101%
CC(=O)O[C@@H]1CC2C(C)(C)CCCC2(C)C2=C1C(=O)C(C(C)C)=CC2=O (stereo partly specified) | -35.6% (active)
Clc1cc(Cl)cc(N2N=C(c3cccc(Nc4ccncc4)c3)CC2c2ccc3c(c2)OCO3)c1 (stereo unspecified) | 24.8%
Nc1nc2c(s1)CCc1c-2c(Br)n(Cc2ccccc2)c1Br | 33.4%
COc1ccc(-n2[nH]c3c(cnc4ccccc43)c2=O)cc1 | 108% and 99.5%
CCc1nc2cc(/C=C/C(=O)NO)ccc2c(=O)n1CCc1ccc(F)cc1 | -11.6% (active)
CCOc1cccc(/C=N/NC(=O)c2ccc(Nc3ccnc(C(F)(F)F)c3)cc2)c1O | -20.9% (active)
CC(=O)c1ccc2c(c1)c1ccccc1n2C | 79.5%
CCOC(=O)Nc1ccc2c(c1)C(=O)N(CC)c1ccccc1O2 | -3.61% (active)
COc1ccc(Cn2c(Br)c3c(c2-c2cc(OC)c(OC)c(OC)c2)CCc2sc(N)nc2-3)cc1 | 16.3%
Clc1ccc(-c2nnc(COc3ccc(C4=NNC(c5ccco5)C4)cc3)o2)cc1 (stereo unspecified) | 9.43% (active)
CC(=O)NC1C(O[C@H]2C[C@H]3[C@@H]4CC=C5C[C@@H](O)CC[C@]5(C)[C@H]4CC[C@]3(C)[C@H]2[C@H](C)C(=O)CCC(C)C)OCC(O)C1O (stereo partly specified) | 51.6%
Cc1cc(S(=O)(=O)N(C)C)cc(NCC(=O)NC(=O)NCC(C)C)c1C | 104%
N#CSCC1CC(O)(c2ccccc2)C(c2ccccc2)C(c2ccc(F)cc2)O1 (stereo unspecified) | -13.4% (active)
CCOC(=O)C/C(=C\c1ccccc1)C(C)=O | 108%
C=CC(=O)N1CCC(Oc2cc3c(Nc4ccc(Cl)c(Cl)c4F)ncnc3cc2OC)CC1 | -62.5% (active)
